HPGD inh – blocks human HPGD enzyme activity; P15428; purified HPGD, NADH fluorescence kinetic, PGE2 substrate; Potency, µM, without a hit: at the highest dose activity change, negative = inhibition, actives largely listed as inhibitors; 150,000 compounds, 4.3% hits; AID 894; active means well fitted inhibition curve with a large enough effect, not every such curve was filed as active; inconclusive means small, poorly fitted or top-dose-only effect, or another doubt; inactive means no such curve, though single readings can be large or run the other way; further: potency means the concentration at half of the fitted maximal effect
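20 nM HPGD preincubated 15 min at room temperature with compound in 50 mM Tris-HCl pH 8, 0.01% Tween 20. Started with 1 mM NAD+ and 30 uM prostaglandin E2; NADH fluorescence (360/450 nm) read 5 times over 30-s intervals, last minus first.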
ALOX12 inhib – 12-hLO (ALOX12) enzyme inhibition; P18054; purified 12-hLO, xylenol orange hydroperoxide absorbance; Potency, µM (top dose mostly 57.1 µM), for inactives: at the highest dose activity change, negative = inhibition, hits mostly inhibitors; 150,000 compounds, 0.12% hits; AID 1452; further: potency means the concentration at half of the fitted maximal effect; nearly all actives have a fitted effect of over 55% in size
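150 nM 12hLO, 25 mM Hepes pH 7.0 + 0.01% Triton X-100; cpd preinc 15 min RT; 40 uM arachidonic acid, 30 min RT; Fe-XO 30 min; A573/A405 ratio as read-out.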
PNC assembly inh – perinucleolar compartment assembly inhibition; PC3M PTB-GFP, PNC prevalence imaging, 16 h; active compounds read low; 140,000 compounds, 3.1% hits; activity change (PNC), negative = inhibition, % at 10 µM;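 active means readout at or below -70, meaning at least 70% loss of cells showing the perinucleolar compartment, a nuclear body marking cancer cells; inconclusive means readout between -30 and a set limit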;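 further: plate controls were DMSO wells for no effect and camptothecin positive control wells for full effect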
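Compounds are pinned in duplicate onto adhered PC3M cells stably expressing GFP-tagged PTB and incubated 16 h at 37 C. Cells are then fixed, nuclei stained with Hoechst, and PNC-positive cells counted.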
ALDH1A1 block – blocks purified human ALDH1A1 activity; Purified ALDH1A1, NADH fluorescence, propionaldehyde substrate; 220,000 compounds, 7.3% hits; Potency, µM (series often up to 75.3 µM), inactives show at the top dose activity, negative = inhibition, actives largely listed as inhibitors; P00352; active means well fitted inhibition curve with a large enough effect, not every such curve was filed as active; inconclusive means small, poorly fitted or top-dose-only effect, or another doubt; inactive means no such curve, though single readings can be large or run the other way;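 further: potency means the concentration at half of the fitted maximal effect; plate controls were no enzyme wells and a reference inhibitor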
Target sequence (P00352 whole entry, looked up): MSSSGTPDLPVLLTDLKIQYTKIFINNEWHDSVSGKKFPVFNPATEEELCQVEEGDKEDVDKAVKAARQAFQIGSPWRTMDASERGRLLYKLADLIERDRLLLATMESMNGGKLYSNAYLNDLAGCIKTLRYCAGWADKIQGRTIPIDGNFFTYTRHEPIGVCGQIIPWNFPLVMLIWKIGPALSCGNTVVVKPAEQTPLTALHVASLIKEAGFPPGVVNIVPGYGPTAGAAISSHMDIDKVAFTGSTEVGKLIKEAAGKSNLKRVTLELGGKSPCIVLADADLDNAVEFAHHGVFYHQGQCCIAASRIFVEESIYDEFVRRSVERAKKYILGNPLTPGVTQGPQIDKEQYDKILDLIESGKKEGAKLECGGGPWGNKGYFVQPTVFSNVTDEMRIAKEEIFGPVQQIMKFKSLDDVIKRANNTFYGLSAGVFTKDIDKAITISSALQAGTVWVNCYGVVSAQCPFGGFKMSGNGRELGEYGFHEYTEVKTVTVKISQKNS
aGal spleen mod – alpha-galactosidase A (human) modulation; P06280; human spleen homogenate, 4MU-alpha-Gal fluorescence, 40 min; Potency, µM (titrated, usually from 80 µM), for inactives: at the highest dose activity change, negative = inhibition, usual class: inhibitors; 240,000 compounds, 0.008% hits;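 further: potency means the concentration at half of the fitted maximal effect; 0% = enzyme with vehicle and -100% = no enzyme basal signal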
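Fluorogenic readout (Ex 365/Em 440 nm) of 4-methylumbelliferone released from 1 mM 4-MU-alpha-galactoside by spleen homogenate, 40 min at 37C, pH 5.0. Data normalized to no-enzyme and enzyme controls; Hill-equation AC50 from compound titrations.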
GLA inh pH 4.5 – inhibitors of human alpha-galactosidase A at pH 4.5; P06280; purified enzyme, 4-MU-alpha-Gal fluorescence, pH 4.5; activity change, negative = inhibition, % at 105 µM; 230,000 tested, under 10 active;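 further: 0% = full activity with enzyme and -100% = basal without enzyme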
Active calls of the source: *; u = inconclusive; x = no result shown; [ ] = dose if it differs, or a comment. Most compounds without a hit are left out; they make up all but 10% or so of the library. Unless noted, the call rests on the fitted dose curve; in most records, active means well fitted curve in the direction sought with a large enough effect; inconclusive means small, poorly fitted or top-dose-only effect, or another doubt; inactive means no such curve, though single readings can be large; an effect the other way counts as inactive or inconclusive. Unless noted, on the % scale 0 is the no-effect control and ±100 the full control effect.

SMILES	HPGD inh	ALOX12 inhib	PNC assembly inh	ALDH1A1 block	aGal spleen mod	GLA inh pH 4.5
Cc1cc(C(=O)OCC(=O)c2cccc([N+](=O)[O-])c2)c2ccccc2n1	-24%	-1%	u	-2%	-3%	1
COc1cccc(N2C(=O)CC(Nc3ccc(N4CCOCC4)cc3)C2=O)c1 (stereo not drawn)	-2%	u	-6	-1%	8%	2
COc1ccc(NC(=S)NNC(=O)C2CC2c2ccc(C)cc2)cc1 (stereo not drawn)	-25%	0%	24	2.5µM*	7%	2
COc1cccc(Cn2c(=O)c(C)nc3cnc(N4CCN(C)CC4)nc32)c1	x	x	x	u	1%	x
COc1ccc2c(c1)C(=O)[C@H](OC(=O)NS(=O)(=O)c1ccc(F)cc1)[C@@H](c1ccc(OC)c(Br)c1)O2	-13%	x	x	9%	19%	-9
Cc1ccc2nc(SCC(=O)c3ccc4c(c3)OCO4)[nH]c2c1	-11%	-17%	26	u	-5%	6
NNC(=O)c1cc2c(s1)CCCCCC2	-4%	-3%	-23	0.35µM*	1%	3
Cc1cccc(N2C(=O)CC(Sc3nnc(C)s3)C2=O)c1 (stereo not drawn)	25µM*	-5%	-7	2.8µM*	-28%	3
Cc1ccc2[nH]c(=O)c(C(c3nnnn3CC3CCCO3)N3CCc4ccccc4C3)cc2c1 (stereo not drawn)	u	u	30	u	1%	-13
CSC1=N/C(=C\c2cccc(F)c2)C(=O)S1	-2%	-6%	11	u	1%	-7
CC1=[N+](C)N(c2ccccc2)C(=O)C1N=Cc1c(Cl)cccc1Cl (stereo not drawn)	-10%	5%	5	u	9%	7
CCN(CC)C(=O)Cn1nnc(-c2ccc(C)o2)n1	-11%	0%	-3	25µM*	-5%	-2
COc1ccc(OC)c(Nc2nc(-c3sc(N)nc3C)cs2)c1	-27%	-8%	33	u	0%	-7
Fc1ccc(N/N=C2/CC(c3ccccc3)Oc3ccccc32)c(F)c1 (stereo not drawn)	-29%	u	-94*	u	0%	-7
Cc1ccc(-n2c(O)c(C=Nc3ccccc3-c3n[nH]c(=S)[nH]c3=O)c3ccccc3c2=O)cc1C	x	x	x	3.5µM*	0%	-5
O=C(CC12CC3CC(CC(C3)C1)C2)NC(=S)N1CCCCC1	u	-3%	19	20µM*	-5%	1
CCC(CC)C(=O)NCCCN1CCOCC1	-1%	3%	1	23%	-5%	7
COC(=O)C1NN=C(C(=O)c2ccc(Cl)cc2)C1c1ccc(OC)cc1 (stereo not drawn)	-18%	-4%	2	25µM*	-6%	-2
Cc1cccc(/C=N/n2c(-c3cc(-c4ccccc4)n[nH]3)n[nH]c2=S)c1	5µM*	-7%	-11	-7%	-16%	-6
Cc1ccc(CNC(=O)C2CCCN(c3nn4c(=O)cc(C)nc4s3)C2)cc1 (stereo not drawn)	x	x	x	u	-4%	-5
Cc1cc(N2CCCC2)ccc1/C=C1\NC(=S)N(C)C1=O	x	x	x	4.5µM*	0%	-10
CC(C)c1onc(C(=O)NC2CCCCC2)c1[N+](=O)[O-]	x	x	x	5%	-4%	0[21.1 µM]
COc1ncc2nc(-c3ccc(Cl)cc3)c(=O)n(CCC#N)c2n1	x	x	x	-3%	-2%	x
Cc1ccc(-n2nc(C)c3c2OC(N)=C(C#N)C3c2ccc(C)o2)cc1 (stereo not drawn)	-25%	-11%	46	1.6µM*	-8%	-6
Cc1ccc(N2C(=O)[C@@H]3C(c4cccnc4)=NO[C@@H]3C2=O)c(C)c1	x	x	x	x	-13%	0
SMILES	HPGD inh	ALOX12 inhib	PNC assembly inh	ALDH1A1 block	aGal spleen mod	GLA inh pH 4.5
CC(C)c1ccc(S(=O)(=O)/N=C2/C=CC(=O)c3ccccc32)cc1	x	x	x	25µM*	3%	-6[21.1 µM]
CCn1c(=O)[nH]c2ccccc21	0%	-3%	x	1%	3%	-13
O=[N+]([O-])c1ccc(S(=O)(=O)CC(CN2CCCCC2)N2CCCCC2)cc1 (stereo not drawn)	x	x	x	7.1µM*	-10%	2
COc1cc(/C=C2/SC(=O)N(Cc3ccccc3Cl)C2=O)ccc1OCc1ccncc1	1%	1%	26	0.45µM*	-3%	10
CC(Nc1ccccc1N1CCCCC1)C(=O)N1CCc2ccccc21 (stereo not drawn)	x	x	x	-14%	8%	-19
O=c1cc(CSc2ccc(Cl)cc2)[nH]c2[nH]n(-c3ccccc3)c(=O)c12	x	x	x	x	0%	-8
CCN(Cc1ccccc1)C(=O)C1CCC(CNc2c(N3CCOCC3)c(=O)c2=O)CC1 (stereo not drawn)	25µM*	4%	32	0%	6%	-16
O=C(Oc1ccc2c(=O)c(Cl)coc2c1)c1cccnc1	-21%	4%	-26	20µM*	1%	-1
O=C(NN1C(=O)C2C3c4ccccc4C(c4ccccc43)C2C1=O)C1CC1 (stereo not drawn)	x	x	x	8%	6%	8
CCCN1C(=O)/C(=C/c2ccc(C)s2)NC1=S	-16%	-21%	u	8.9µM*	-4%	-6
Cc1cc(N/N=C/c2cccc(Cl)c2)nc(NCc2ccccc2)n1	-11%	-5%	17	-1%	-3%	-10
O=C(NC1CCCc2ccccc21)c1ccc(CNc2c(N3CCOCC3)c(=O)c2=O)cc1 (stereo not drawn)	-10%	-2%	31	1%	3%	7
COC(=O)c1ccc(NC2CC(=O)N(c3ccccc3C)C2=O)cc1 (stereo not drawn)	-17%	5%	18	13µM*	2%	-5
CC(C)CNC(=O)CSc1nnc(-c2cccc(S(=O)(=O)N3CCCCC3)c2)o1	-22%	-4%	-128*	2%	-3%	2
COc1ccccc1C(=O)NCc1ccccc1	11µM*	-9%	-114*	12%	u	2
O=C(OCc1cc(=O)n2c(n1)sc1ccccc12)c1ccc(O)cc1	14µM*	-4%	44	-2%	-3%	11
CCOC(=O)C1OC1c1ccccc1 (stereo not drawn)	-9%	-2%	x	4%	10%	x
Cc1nnc(SCc2ccc(C(=O)O)cc2)s1	-13%	-6%	-17	10%	-2%	4
COc1ccc(-c2[nH]c(-c3ccccc3)nc2SCC(=O)Nc2nccs2)cc1	-25%	3%	-98*	5%	11%	11
CCOC(=O)C1CCN(c2c(NCc3ccc(C(=O)NC4CCCC4)cc3)c(=O)c2=O)CC1	2µM*	-3%	-13	-10%	-13%	11
CCN(CC)CCCN=Cc1c(O)n(-c2ccccc2C)c(=O)c2ccccc12	x	x	x	x	8%	-2
O=C(CCl)NCCN1C(=O)S/C(=C\c2cccnc2)C1=O	x	x	x	1.6µM*	8%	9
O=C(NCCCN1CCCC1=O)C1CCN(S(=O)(=O)N2CCOCC2)CC1	-10%	2%	-84*	u	1%	6
Cc1ccc2nc(N(CCCN(C)C)C(=O)c3sc4ccccc4c3Cl)sc2c1	-8%	-3%	-23	2%	-2%	-4
COc1ccc(CN2CCNC(=O)C2CC(=O)NCCC2=CCCCC2)cc1OC (stereo not drawn)	x	x	x	u	-9%	2

Source: PubChem (National Center for Advancing Translational Sciences (NCATS))
